# PubChem BioAssay AID1347165 (National Center for Advancing Translational Sciences (NCATS), 2019)
# Out of some 220,000 compounds screened, about 5,700 (2.6%) were called active. Not shown: some 18% with an inconclusive outcome. The list comes from a sample in which actives are over-represented; it also holds similar structures and randomly drawn compounds. Unmarked numbers belong to inactive results. The call rests on the fitted dose curve; in most records, active means well fitted inhibition curve with a large enough effect; inconclusive means small, poorly fitted or top-dose-only effect; inactive means no such curve, though single readings can be large or run the other way.
# Biological target: Lysine-specific demethylase 5B (Homo sapiens) (UniProt Q9UGL1)
# Sequence (Q9UGL1 whole entry, looked up): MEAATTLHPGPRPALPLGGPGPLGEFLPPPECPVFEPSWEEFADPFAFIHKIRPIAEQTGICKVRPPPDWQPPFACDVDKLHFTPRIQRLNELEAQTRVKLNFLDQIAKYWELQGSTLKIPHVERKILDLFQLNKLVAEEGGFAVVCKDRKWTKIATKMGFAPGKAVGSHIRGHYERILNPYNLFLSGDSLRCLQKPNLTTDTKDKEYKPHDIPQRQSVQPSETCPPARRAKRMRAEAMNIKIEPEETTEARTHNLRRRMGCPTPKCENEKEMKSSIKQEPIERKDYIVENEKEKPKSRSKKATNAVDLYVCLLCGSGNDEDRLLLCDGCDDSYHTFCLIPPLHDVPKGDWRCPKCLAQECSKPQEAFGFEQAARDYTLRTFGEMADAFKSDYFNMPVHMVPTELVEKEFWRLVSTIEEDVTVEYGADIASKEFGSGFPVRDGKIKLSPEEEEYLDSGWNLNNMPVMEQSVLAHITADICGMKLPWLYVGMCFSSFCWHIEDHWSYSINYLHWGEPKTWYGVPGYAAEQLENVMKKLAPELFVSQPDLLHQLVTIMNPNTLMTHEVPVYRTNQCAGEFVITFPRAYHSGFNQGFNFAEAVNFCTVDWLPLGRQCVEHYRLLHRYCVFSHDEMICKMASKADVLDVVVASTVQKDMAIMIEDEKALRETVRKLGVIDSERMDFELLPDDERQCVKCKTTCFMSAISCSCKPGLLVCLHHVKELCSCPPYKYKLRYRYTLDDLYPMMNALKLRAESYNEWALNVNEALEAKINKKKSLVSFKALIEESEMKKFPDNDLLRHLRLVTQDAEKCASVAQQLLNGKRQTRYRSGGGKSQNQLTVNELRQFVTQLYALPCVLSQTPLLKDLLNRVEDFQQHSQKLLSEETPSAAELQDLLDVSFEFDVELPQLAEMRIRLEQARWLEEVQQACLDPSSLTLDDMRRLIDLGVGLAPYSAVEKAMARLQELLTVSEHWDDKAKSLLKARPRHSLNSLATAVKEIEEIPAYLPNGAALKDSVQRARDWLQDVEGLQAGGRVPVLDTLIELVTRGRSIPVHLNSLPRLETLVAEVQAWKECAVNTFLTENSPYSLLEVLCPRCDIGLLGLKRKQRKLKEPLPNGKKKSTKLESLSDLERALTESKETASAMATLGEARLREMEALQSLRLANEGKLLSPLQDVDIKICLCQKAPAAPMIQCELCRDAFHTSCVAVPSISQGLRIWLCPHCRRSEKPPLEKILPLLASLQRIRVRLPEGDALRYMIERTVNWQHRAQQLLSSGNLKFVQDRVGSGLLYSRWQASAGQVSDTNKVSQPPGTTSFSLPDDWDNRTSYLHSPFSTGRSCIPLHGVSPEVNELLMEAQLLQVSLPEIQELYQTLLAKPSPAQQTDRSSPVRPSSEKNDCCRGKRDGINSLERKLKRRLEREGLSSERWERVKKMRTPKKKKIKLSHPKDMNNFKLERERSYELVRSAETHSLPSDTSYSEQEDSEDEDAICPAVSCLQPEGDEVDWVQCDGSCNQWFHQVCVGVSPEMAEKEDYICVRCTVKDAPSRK
# Test: Primary screen for KDM5B Histone Demethylases FDH-coupled qHTS; further: nearly all actives have a fitted effect of over 70% in size; on activity change, negative = inhibition: 0% is about no effect
# Conditions: FDH-coupled NADH fluorescence (FDH is formaldehyde dehydrogenase); series mostly up to 57.7 µM; activity change, negative = inhibition: at the top concentration
# Outline: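 KDM5BΔAP (200 nM final) in 50 mM HEPES pH 7.5, 0.01% Tween-20 was preincubated 10 min at RT with compound over a concentration range. Substrate mix (H3K4me3 12.5 µM, α-KG 25 µM, Fe²⁺, ascorbate, NAD⁺, FDH) was added, and NADH fluorescence change over 30 min gave dose-response curves.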
# Potency means the concentration at half of the fitted maximal effect.
Structure (SMILES),"activity change, negative = inhibition",Potency
O=C(Cc1ccc(F)cc1)N1CCCC(c2nn(-c3ccc(Cl)cc3)c(=O)[nH]2)C1 (centres undefined),-5.65%,
CN(C(=O)CCc1c[nH]c2ccccc12)C1CCCC1,10.4%,
COCCn1ccc2cc(C(=O)Nc3ccc4c(c3)C(=O)N3CCC[C@H]3C(=O)N4)ccc21,9.94%,
NC(=O)c1cccc(-c2ncc3c(n2)OCCN(c2cccc(C(F)(F)F)c2)C3=O)c1,-19.4% [at 86.2 µM],
Cc1cccc(N2C(=O)c3ccc(C(=O)Nc4cccc(C(=O)O)c4)cc3C2=O)c1,24.9%,
Cc1ccc2c(CN3CCN(CCc4ccccn4)CC3)cc(=O)oc2c1,-23.1%,
CC(C)(C)c1ccc(N2C(=O)[C@@H]3C[C@@H](NC(=O)[C@@H](O)c4ccccc4)CCN3C2=O)cc1,1.01%,
Cc1ccc(C(=O)NC2CCSC2=O)cc1C (centres undefined),11.2%,
O=C(Nc1cc(F)ccc1F)N1CCC2(CC1)Oc1ccccc1C(=O)N2Cc1ccccc1F,-2.84%,
COc1cccc2c1CCN=C2C[C@H]1CN(C(=O)C(C)(C)C)CC[C@H]1CC(=O)O,,35.5 µM (active)
Cc1ccc(S(=O)(=O)N2CCN(C)CC2)cc1C(=O)NC1CCCCC1,23.1%,
COc1ccc(CNC(=O)c2noc(-c3ccc(F)cc3)n2)cc1,-17.9%,
CSc1ccc(-c2ccc(C=O)cc2)cc1,,10 µM (active)
C=CCNC(=O)c1cn2c(n1)CN([S+](C)(=O)[O-])CC2,9.43% [at 149 µM],
CN1CCC2(C1)CN(CC1CCOCC1)c1ccc(C(=O)NCCCn3ccnc3)cc12 (centres undefined),,39.8 µM (active)
O=C(COC(=O)Cc1ccc(Cl)c(Cl)c1)NCc1ccc(F)cc1,5.54%,
Cc1ccc2[nH]c(=O)c(COC(=O)c3ccccn3)cc2c1,-7.73%,
COc1nc2nc(CC3CC3)n(C)c2cc1-c1ccc(CO)cc1,,35.5 µM (active)
Cc1nn2c(c1-c1ccccc1C(C)C)N(C(=O)c1cnccn1)CCC2,4.8% [at 86.2 µM],
c1coc(-c2nc(-c3cccs3)no2)c1,-16%,
N#CCCNC(=O)CSc1nc(C2CC2)nc2ccccc12,-14.8%,
O=C(NCc1ccccc1)C1CCN(c2nc3ccccc3o2)CC1,11.2%,

Structure (SMILES),"activity change, negative = inhibition",Potency
O=C(NCc1nnc2cc(-c3nc(C4CC4)no3)ccn12)c1ccc(F)cc1Cl,,28.2 µM (active)
CC(C)n1cnnc1CC1CCN(C(=O)CCCc2ccccc2)C1 (centres undefined),-17.5%,
Cc1cc(NC(=O)COc2c(CO)cc(F)cc2CO)ccc1Br,-18.6%,
Cc1ccc(C(=O)N2CCN(c3oc(C4CC4)nc3C#N)CC2)c(C)c1,5.21%,
C=CCNC(=O)c1cn2c(n1)CN(C(=O)c1ccccc1F)CC2,14.7% [at 149 µM],
Cc1ccccc1CNC(=O)CN1C(=O)C2(CCNCC2)Nc2ccccc21,,14.1 µM (active)
COCCn1c(-c2cccc(OC)c2)cnc1NC(=O)NCCc1ccccc1,-4.88%,
CSc1ccc(CNC(=O)c2cc3c(s2)CCCC3)cc1,-23.3%,
COc1ccc(NC(=O)CSc2nccn2-c2cccc(C(F)(F)F)c2)cc1,2.82%,
Cc1cccc(C)c1NC(=O)CSc1nc2c(cc1C#N)CCCC2,16.6%,
CNc1ncc(C(=O)N[C@@H]2COCC[C@@H]2OCc2c(C)noc2C)cn1,,28.2 µM (active)
COC(=O)[C@@H]1CN(C(=O)c2cccnc2)CCN1C(C)=O,-12% [at 115 µM],
O=C(Nc1ccccc1)c1nc2c(o1)CCN(Cc1cccc(Cl)c1)CC2,,28.2 µM (active)
O=[S+]([O-])(Nc1cccnc1)c1ccc2c(c1)OCCN(Cc1ccc(F)cc1)C2,4.51% [at 86.2 µM],
COc1ccccc1Cc1nnc(NC(=O)c2cccc(NC(=O)c3ccccc3)c2)s1,-7.98%,
COc1cccc(/C=C/C(=O)c2nc3ccccc3s2)c1OC(F)F,-17%,
CC(C)Cc1nc2cccnc2n1C1CCN(S(=O)(=O)c2ccc(Cl)s2)CC1,5.36%,
COCC1CN(C(C)=O)CC12CCN(Cc1ccccc1OC)CC2 (centres undefined),8.55%,
O=C(NCCn1c(-c2ccccc2)nc2ccccc21)NCc1ccccc1,-25.5%,
CC(C)(C)Sc1ccc2nn(CC(=O)NCc3ccccc3Cl)c(=O)n2n1,-3.69%,
O=C(Nc1ccc(-n2cccn2)cc1)C1CCN(Cc2ccsc2)CC1,23.1%,
N#Cc1c(N)n[nH]c1CCCNc1ncnc2c1oc1ccccc12,-1.15%,

Structure (SMILES),"activity change, negative = inhibition",Potency
Cc1ccc2nc(NC(C)(C)CO)nc(-c3ccccc3)c2c1,120%,
CCN1CCC(N(Cc2cccs2)C(=O)Nc2cc(Cl)ccc2C(=O)OC)CC1,-26.5%,
CC(=O)Nc1cccc(C(=O)N2CCC3(CC2)NC(=O)N(c2cccc(Cl)c2)N3)c1,-3.68%,
Cc1cccc(C(C)C)c1NC(=O)CSc1nnc(-c2cc(-c3ccccc3)n[nH]2)n1N,21.3%,
CCCn1cnc2c1CN(S(=O)(=O)Cc1ccccc1)[C@H](C(=O)OC)C2,,39.8 µM (active)
Cc1cccc(-n2nc(-c3c(C)nc4scc(CC(=O)NCc5ccco5)n4c3=O)cc2C)c1C,,31.6 µM (active)
Cc1ccc(Nc2nnc(-c3ccc(C)c(S(N)(=O)=O)c3)c3ccccc23)c(C)c1,-1.74%,
COc1ccc(NC(=O)c2cnc3ccccc3n2)c(OC)c1,-11.9%,
COCC(=O)N(C1CCOCC1)C1CCN(C(=O)c2cccc(OC)c2)CC1,20%,
CCc1nc(-c2ccc(OC3CCN(C(=O)Cc4c[nH]c5ccccc45)C3)cc2)no1 (centres undefined),7.34%,
COc1ccccc1N1CCN(C(=O)C2CCCN(C(=O)c3ccccc3)CCC(=O)NCC2)CC1 (centres undefined),-0.385%,
COc1nc2nc(CC3CC3)n(C)c2cc1-c1cccc(NC(C)=O)c1,,35.5 µM (active)
CC(=O)NCC1Cn2cccc2CN1Cc1ccccc1 (centres undefined),,28.2 µM (active)
Cc1ccc(C2(O)CCN(C(=O)c3ccccc3-c3nn[nH]n3)CC2)nc1,-17.5%,
O=C1CCN(C(=O)c2nccc3ccccc23)CCOCCN1,-7.83%,
Cn1c(=O)[nH]c(=O)c2c1nc(N1CCN(Cc3ccccc3Cl)CC1)n2Cc1ccc(F)cc1,5.2%,
CCOc1ccccc1NC(=O)NC1CCCCCCC1,25.5%,
Cc1ccc(CNC(=O)c2nn(C)c(=O)c3ccccc23)cc1,-8.52%,
COC(=O)[C@@H](NC(=O)Nc1cc(-c2n[nH]c(=O)c3ccccc23)ccc1C)C(C)C,-3.59%,
Cc1ccc(-n2nnnc2SCc2nc3ccsc3c(=O)[nH]2)c(C)c1,0.7%,
